Data: PubChem BioAssay (NCI)
Compounds without any hit were thinned out: in the full panel of roughly 83,000, 20% have a hit.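 Treatment: one concentration, 48 hours, 96-well format. Scoring: percent growth, with anything below 10 considered active.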 Values without a mark were called inactive. The source made the active and inactive calls.

Assays:
Assay in all cases: NCI-60 one-dose screen, 48 h (100 = growth as untreated, 0 = no growth, -100 = all killed)
Conditions in all cases: 10 µM unless noted
DU-145 prostate = test system: DU-145 prostate
K-562 leukemia = test system: K-562 leukemia
MALME-3M melanoma = test system: MALME-3M melanoma
MDA-MB-231 breast = test system: MDA-MB-231 breast
SF-268 CNS = test system: SF-268 CNS
SF-295 CNS = test system: SF-295 CNS
SF-539 CNS = test system: SF-539 CNS
M14 melanoma = test system: M14 melanoma
HCT-15 colon = test system: HCT-15 colon
HT29 colon = test system: HT29 colon
SNB-75 CNS = test system: SNB-75 CNS
SNB-19 CNS = test system: SNB-19 CNS
U251 CNS = test system: U251 CNS
PC-3 prostate = test system: PC-3 prostate
SK-MEL-5 melanoma = test system: SK-MEL-5 melanoma
UACC-62 melanoma = test system: UACC-62 melanoma
LOX IMVI melanoma = test system: LOX IMVI melanoma
SK-MEL-28 melanoma = test system: SK-MEL-28 melanoma

SMILES | growth (DU-145 prostate) | growth (K-562 leukemia) | growth (MALME-3M melanoma) | growth (MDA-MB-231 breast) | growth (SF-268 CNS) | growth (SF-295 CNS) | growth (SF-539 CNS) | growth (M14 melanoma) | growth (HCT-15 colon) | growth (HT29 colon) | growth (SNB-75 CNS) | growth (SNB-19 CNS) | growth (U251 CNS) | growth (PC-3 prostate) | growth (SK-MEL-5 melanoma) | growth (UACC-62 melanoma) | growth (LOX IMVI melanoma) | growth (SK-MEL-28 melanoma)
C=CCC(=O)N[C@H](/C=C/C(=O)O)Cc1ccc(-c2cc(Cl)cc(Cl)c2)cc1 | 106% | 96.7% | 99.9% | 97.9% | 98.7% | 101% | 94.6% | 92.2% | 98.1% | 97.8% | 87% | 97.9% | 83% | 80.6% | 95.7% | 86.8% | 96.9% | 112%
COc1ccc2nc3cc(Cl)ccc3c(Nc3ccc(N(C)C)cc3)c2c1 | 91% | 80.2% | 106% | 89.8% | 94.5% | 86.8% | 95.1% | 98.2% | 91.1% | 72.1% | 111% | 101% | 93.5% | 85.4% | 100% | 98.1% | 88.8% | 112%
O=C1CC(c2cccc(F)c2)c2c(n[nH]c2-c2ccc(Cl)cc2)N1 (stereo not drawn) | 102% | 96.4% | 99.4% | 80.4% | 94.1% | 91.8% | 91.3% | 100% | 92.5% | 81.1% | 97.3% | 99.3% | 86.1% | 80.5% | 87.1% | 86.2% | 96.9% | 107%
COc1ccc2c(CCCc3ccc(Cl)cc3Cl)c3[n+](cc2c1OC)CCc1cc2c(cc1-3)OCO2 | 17.9% | 6.33% (active) | -28.7% (active) | -10% (active) | 12.9% | -19.3% (active) | -46.3% (active) | -24.5% (active) | 24.4% | -15.6% (active) | 15.2% | 16.7% | 3.76% (active) | -14.2% (active) | -99.6% (active) | -68.2% (active) | -80.3% (active) | -35.6% (active)
O=C1CSC(c2c(F)cccc2Cl)N1NC(=O)C(O)(c1ccccc1)c1ccccc1 (stereo not drawn) | 108% | 80.3% | 82.1% | 93% | 112% | 94.3% | 100% | 94.5% | 102% | 95.9% | 82.9% | 98.4% | 95.7% | 95.5% | 89.5% | 82.8% | 94.2% | 107%
COc1cc2c(cc1OCCCCN1CCN(CC(=O)Nc3ccc(Cl)cc3C(=O)c3ccccc3Cl)CC1)N=CC1CCCN1C2=O (stereo not drawn) | -95.9% (active) | -53% (active) | -76.8% (active) | -85% (active) | -75.5% (active) | -94.6% (active) | -86.7% (active) | -67.6% (active) | -65.6% (active) | -61.4% (active) | -84.7% (active) | -57.3% (active) | -88.4% (active) | -98.6% (active) | -92.6% (active) | -85.1% (active) | -84.4% (active) | -86% (active)
C=CCCCC(=O)CCC(=O)OCC1O[C@@H](O[C@@H]2C(O)[C@@H](OC(C)=O)C(C)O[C@H]2O[C@H](CC=C)CCCCC)C(O)[C@@H](OC(=O)/C(C)=C/C)[C@@H]1OC(=O)/C=C/c1ccccc1 (stereo partly drawn) | 33.3% | 34.3% | 17.7% | 4.48% (active) | 29.2% | -11.9% (active) | 14.3% | -10.3% (active) | 20.6% | 0.411% (active) | 30.1% | 45.7% | 11% | 31.3% | -71.5% (active) | 20.1% | -52.9% (active) | 33%
CC(C)(C)C(=O)OCOP(=O)(OCOC(=O)C(C)(C)C)C1CCCN(OC(=O)c2ccccc2)C1=O (stereo not drawn) | 36.9% | 9.43% (active) | 29.4% | 12.7% | 36% | 57.3% | 53% | 47.2% | 28.6% | 5.75% (active) | 73.1% | 14% | 6.63% (active) | 49.7% | -28% (active) | 4.95% (active) | 40.1% | -11.1% (active)
CC(C)[C@@H]1CC[C@]2(CO2)[C@@H]2C(=O)OCC(C(=O)O)=C[C@H]21 | 7.04% (active) | 7.2% (active) | -3.58% (active) | 9.95% (active) | 1.21% (active) | 22.2% | 6.83% (active) | -48.5% (active) | 0.806% (active) | -1.49% (active) | 20.7% | 1.78% (active) | 1.81% (active) | 22.5% | -42.8% (active) | -67.1% (active) | -31.2% (active) | -73.4% (active)
CC(=O)C(C(C)=O)C(c1ccccc1)C(C(C)=O)C(C)=O | 108% | 95.9% | 108% | 97.5% | 108% | 96.7% | 101% | 96.5% | 100% | 98.5% | 95.1% | 102% | 93.5% | 89.8% | 97.2% | 98.2% | 94.4% | 103%
C[N+](C)(CCOC(c1ccccc1)c1ccccc1)CC(=O)OCc1ccccc1 | 105% | 126% | 99.7% | 113% | 106% | 103% | 105% | 91.3% | 99.3% | 101% | 76% | 106% | 106% | 98.3% | 98.1% | 104% | 101% | 106%
Clc1nc(Cl)c2ncn(CC#CCn3cnc4c(Cl)nc(Cl)nc43)c2n1 | -87.2% (active) | -13% (active) | -74.5% (active) | -52.6% (active) | -37.8% (active) | 5.67% (active) | -65.7% (active) | 7.78% (active) | -65.7% (active) | -44.2% (active) | 8.25% (active) | 12.2% | -75.8% (active) | -72.1% (active) | -66.9% (active) | -11.6% (active) | -83.4% (active) | -26.1% (active)
Cc1cc2c3c(cccc3c1)C(=O)c1ccccc1-2 | 98.9% | 98.8% | 90.8% | 92.6% | 92% | 103% | 97.2% | 92.6% | 93.5% | 94.9% | 111% | 97.8% | 98.8% | 93.6% | 95.2% | 85.1% | 86.8% | 105%
CCCCCCCC(=O)SCC/C=C/[C@@H]1CC(=O)NCc2cc(ccn2)C2=N[C@@](C)(CS2)C(=O)N[C@@H](C(C)C)C(=O)O1 | 11.8% | 10.3% | 11.4% | 3.63% (active) | 11.8% | -62.2% (active) | 17% | 4.89% (active) | 1.6% (active) | 1.74% (active) | 31.8% | 10.2% | -55.7% (active) | 16.4% | -95.3% (active) | -56.8% (active) | -95.1% (active) | -24.7% (active)
O=C(Nc1ccc(N=Nc2ccccc2)cc1)c1cccc2ccccc12 | 85.3% | 21.3% | 71.6% | 65.9% | 77.5% | 57.1% | 69% | 37.6% | 21.8% | 35.4% | 39.3% | 67.3% | 63.6% | 54.8% | 59% | 34.6% | 64.4% | 67.5%
Cc1ccsc1C(NC(=O)c1ccccc1)c1cc(Cl)c2cccnc2c1O (stereo not drawn) | 41.2% | 10.4% | 47.4% | 37.8% | 31.6% | 1.35% (active) | 18.7% | 12.3% | 13.4% | 29.2% | 30% | 15.3% | 6.52% (active) | 18.3% | 4.33% (active) | -22.3% (active) | 8.58% (active) | 45.4%
